Holding throughout (type): functional
Assay [1] has as its system Plasmodium falciparum. As to the kind of experiment: GSK_TCMDC: Inhibition of Plasmodium falciparum 3D7 in whole red blood cells, using parasite LDH activity as an index of growth. Test compounds present at 2uM.
Assay [2] relates to Plasmodium falciparum. As to the kind of experiment: GSK_TCMDC: Inhibition of Plasmodium falciparum Dd2 in whole red blood cells, using parasite LDH activity as an index of growth. Test compounds present at 2uM.
Assay [3] has as its system HepG2. As to the kind of experiment: GSK_TCMDC: Percent inhibition of human HepG2 cell line. Test compounds present at 10uM.

As to `O=C1C(c2ccccc2)=C(Nc2cccc([N+](=O)[O-])c2)c2ccccc21`, the Inhibition (in general, the share of the control response that was lost under treatment) in assay [1] was 88%; in assay [2], 88%; in assay [3], 0%.
With `O=C(NCC1COc2ccccc2O1)c1cnc2c(c1)nc(-c1c[nH]c(-c3ccccc3)n1)n2CCSCc1c(F)cccc1Cl` (centres undefined), the Inhibition in assay [1] stood at 95%; in assay [2], 10%; in assay [3], 6%.
As to `CO/C(=C\C=C\c1cc2cc(Cl)c(Cl)cc2[nH]1)C(=O)NCCCNCCN(C)c1ccccc1`, the Inhibition in assay [1] is recorded as 100%; in assay [2], 55%; in assay [3], 33%.
`CNCCNCc1cccc(-c2ccc(-c3nc4ccccc4[nH]3)s2)c1.O=C(O)C(F)(F)F`: the Inhibition was 99% in assay [1], 9% in assay [2] and 8% in assay [3].
In the case of `CC(=O)N1N=C(c2ccc(Cl)cc2)Sc2c1nc(C1CCCCC1)n2C(C)=O`, the Inhibition in assay [1] turned out to be 100%; in assay [2], 67%; in assay [3] it was 1%.
As for `Cc1cccc2[nH]cc(C3CCN(CCC4CCN(C(=O)/C=C/c5ccc(Cl)c(Cl)c5)CC4)CC3)c12`, the Inhibition in assay [1] was 91%; in assay [2], 8%; in assay [3] it was 13%.
Consider `CCC(C)NS(=O)(=O)c1ccc2nc(Nc3ccc(C)cc3)n([C@H](C)C(C)(C)C)c2c1` (some centres undefined), for which the Inhibition in assay [1] is given as 98%; in assay [2], 98%; in assay [3], 2%.
For `CC(C)NCc1cccc(-c2ccc(NC(=O)c3ccc(C#N)cc3)cc2)c1.O=C(O)C(F)(F)F`, the Inhibition was determined as 99% in assay [1], 8% in assay [2] and 15% in assay [3].
Regarding `CCOc1cc(C(=O)Nc2ccc(-c3nc4ccccc4[nH]3)cc2)cc(OCC)c1OCC`, the values for the Inhibition in assay [1], in assay [2] and in assay [3] were 100%, 94% and 42%, respectively.
As for `CCCCCN1CCCC(CNS(=O)(=O)c2ccc(C(=O)Nc3ccc(C(F)(F)F)cc3)cc2)C1.O=C(O)C(F)(F)F` (centres undefined), the Inhibition in assay [1] is 94%; in assay [2], 0%; in assay [3], 51%.
For the compound `COc1ccc2nccc(N3CCN(CCNCc4ccc5c(n4)NC(=O)CS5)CC3)c2n1.Cl`, the values for the Inhibition in assay [1], in assay [2] and in assay [3] were 100%, 67% and 10%, respectively.
For the compound `N#Cc1ccc(NC(=O)Nc2ccc(OC(F)(F)F)cc2)cc1`, the results for the Inhibition in assay [1], in assay [2] and in assay [3] were 98%, 91% and 43%, respectively.
For the compound `O=C(CSc1nc2ccccc2c(=O)n1CC1CCCO1)Nc1cc(C(F)(F)F)ccc1Cl` (centres undefined), the Inhibition in assay [1] came out at 97%; in assay [2], 95%; in assay [3], 12%.
Consider `Cc1cccc2nc(-c3ccc(-c4ccc(NC(=O)Nc5ccc(F)c(F)c5F)cc4)cc3)[nH]c12`, for which the Inhibition is reported as 100% in assay [1], 97% in assay [2] and 51% in assay [3].
As to `O=C(c1ccc(-c2cccc(-c3nc4cc(C(F)(F)F)ccc4[nH]3)c2)cc1)N1CCCCC1CN1CCC(O)C1` (centres undefined), the Inhibition was determined as 100% in assay [1], 98% in assay [2] and 29% in assay [3].
For the compound `O=S(=O)(c1cc(Cl)c(Cl)cc1Cl)N1CCCCC(c2ccc(C(F)(F)F)cc2)=N1`, the Inhibition in assay [1] is 98%; in assay [2], 99%; in assay [3], 9%.
With `COc1cc2nc(N(C)Cc3cc4c(Cl)cccc4s3)nc(N)c2cc1OC.Cl`, the Inhibition in assay [1] was found to be 90%; in assay [2], 27%; in assay [3], 32%.
As for `CCn1c(Sc2ccc([N+](=O)[O-])c(C#N)c2)nnc1-c1cccc(Cl)c1`, the results for the Inhibition in assay [1], in assay [2] and in assay [3] were 89%, 22% and 8%, respectively.
As for `CC(C)(C)c1ccc(CN2CCC(NC(=O)c3ccc(-c4cccc(F)c4)s3)CC2)cc1.O=C(O)C(F)(F)F`, the Inhibition in assay [1] was determined as 92%; in assay [2], 24%; in assay [3], 35%.
Turning to `Nc1nccc2ccc(-c3cccc4ncccc34)cc12.O=C(O)C(F)(F)F`, the Inhibition in assay [1] is listed as 98%; in assay [2], 94%; in assay [3], 40%.
In the case of `Cc1ccc(CCC(C)NCC(O)c2cccc(Cl)c2)cc1` (centres undefined), the Inhibition turned out to be 97% in assay [1], 97% in assay [2] and 2% in assay [3].
In the case of `Cc1cc(CN2CC[C@H](NC(=O)c3ccc(Cl)c(Cl)c3)C2)ccc1OCCN1CCCC1.O=C(O)C(F)(F)F`, the Inhibition stood at 100% in assay [1], 92% in assay [2] and 56% in assay [3].
As for `Cc1ccc(C(=O)Nc2ccc(Nc3ccnc4cc(-c5nccs5)ccc34)cc2O)cc1.Cl`, the Inhibition in assay [1], in assay [2] and in assay [3] was 100% throughout.
For `CCc1ccc(CNCC(CCNc2cc(=O)c3ccccc3[nH]2)NCc2cc(Br)cc(Br)c2)o1` (centres undefined), the Inhibition amounted to 100% in assay [1], 92% in assay [2] and 0% in assay [3].
Consider `CCN(Cc1ccccc1)C1CCN(Cc2cc(Br)ccc2O)CC1.O=C(O)C(=O)O`, for which the Inhibition in assay [1] is given as 97%; in assay [2] it was 97%; in assay [3], 6%.
Turning to `COc1ccc2ncc(C#N)c(CCN3CCC(NCc4ccc5c(c4)NC(=O)CO5)CC3)c2c1.Cl`, the Inhibition in assay [1] amounted to 99%; in assay [2], 43%; in assay [3], 25%.
For the compound `O=C(NCC1CCN(Cc2ccc3c(c2)OCCO3)C1)c1cc(-c2cccc(C(F)(F)F)c2)cs1.O=C(O)C(F)(F)F` (centres undefined), the Inhibition in assay [1] stood at 100%; in assay [2], 1%; in assay [3], 31%.
For `COc1ccc(Nc2nccc(N3CCC(NC(=O)C(C)c4ccc(Cl)cc4)C3)n2)cc1` (centres undefined), the Inhibition amounted to 85% in assay [1], 97% in assay [2] and 35% in assay [3].

(Values after ChEMBL document CHEMBL1157539, “Thousands of chemical starting points for antimalarial lead identification” (Nature, 2010).)
